# From PubChem
# AmpC inh no detg – qHTS Inhibitors of AmpC Beta-Lactamase (assay without detergent); Potency, µM (series often up to 57.1 µM), for inactives: top-dose activity change, negative = inhibition, most hits filed as inhibitors; 0.52% of 330,000 active; AID 485341, 2010; AmpC nitrocefin hydrolysis, absorbance 480 nm, 0.0001% Triton; P00811;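 note: potency is the fitted concentration of half-maximal effect; plate controls were no compound for no effect and no enzyme for full effect; nearly all actives have a fitted effect of over 20% in size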
# Target sequence (P00811 whole entry, looked up): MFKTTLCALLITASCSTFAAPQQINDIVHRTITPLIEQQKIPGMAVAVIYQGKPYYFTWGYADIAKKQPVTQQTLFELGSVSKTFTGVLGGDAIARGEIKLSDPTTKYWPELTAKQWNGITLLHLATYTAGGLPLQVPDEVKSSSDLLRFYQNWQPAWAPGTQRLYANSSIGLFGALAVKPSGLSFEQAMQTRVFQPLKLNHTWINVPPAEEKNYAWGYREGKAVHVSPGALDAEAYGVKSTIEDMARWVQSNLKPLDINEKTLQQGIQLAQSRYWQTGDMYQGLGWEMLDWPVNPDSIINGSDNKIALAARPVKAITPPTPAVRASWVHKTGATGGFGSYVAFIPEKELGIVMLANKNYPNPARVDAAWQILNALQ
#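 20 mM phosphate pH 7.0 + 0.01% (detergent screen) or 0.0001% Triton X-100; 5.3 nM AmpC reagent; cpd preinc 15 min RT; nitrocefin (800 uM stock) to start; A480 q20 s × 4 min; Activity was normalised to no-enzyme and no-compound control wells.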
# AmpC inh detg – qHTS Inhibitors of AmpC Beta-Lactamase (assay with detergent). P00811. AmpC hydrolysis of nitrocefin, absorbance 480 nm, 0.01% Triton. Potency, µM (highest dose often 114 µM), for inactives: at the top dose activity change, negative = inhibition, hits mostly inhibitors. 0.041% of 370,000 active;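 note: potency is the fitted concentration of half-maximal effect; 0% = no-compound wells and -100% = no-enzyme wells; nearly all actives have a fitted effect of over 25% in size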
#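 AmpC (5.3 nM in the dispensed reagent) in 20 mM phosphate pH 7.0 with 0.01% (detergent screen) or 0.0001% Triton X-100 was preincubated with compounds for 15 min at room temperature. Nitrocefin was then added from an 800 uM solution, and hydrolysis was followed at 480 nm.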
# SARS PLP yeast – qHTS of Yeast-based Assay for SARS-CoV PLP; S. cerevisiae expressing SARS-CoV PLpro, growth rescue; Potency, µM (top dose mostly 32.9 µM), for the others: at the top dose activity, positive = growth rescue, usual class: activators; 0.19% of 330,000 active; calls by dose curve; note: potency is the fitted concentration of half-maximal effect; 0% is about no effect; nearly all actives have a fitted effect of over 55% in size
# AMA1-RON2 inh – qHTS for Inhibitors of AMA1-RON; Towards Development of Antimalarial Drug Lead: Primary Screen | AlphaScreen AMA1-biotinylated RON2 peptide binding | Potency, µM (doses to about 58.2 µM), for the others: top-dose activity change, negative = inhibition, most hits filed as inhibitors | 0.2% of 360,000 active;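 note: potency is the fitted concentration of half-maximal effect; 0% = vehicle wells and -100% = peptide control; nearly all actives have a fitted effect of over 45% in size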
#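 AMA1 (3D7) with his tag at 25 nM final met compounds first, then biotinylated RON2 peptide at 25 nM; detection used donor plus acceptor beads, 10 µg/mL apiece, read by AlphaScreen after 30 min at room temperature.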
# Shiga toxin inh – A qHTS for Small Molecule Inhibitors of Shiga Toxin | Vero cells, Shiga toxin protein synthesis inhibition reporter | inhibition, % at 38.7 µM | 9.2% of 290,000 active | AID 2315, 2010; in the data active = inhibition mostly above about 28%, no sharp cut-off; inactive = mostly below about 43%; note: 0% is about no effect
# CHX counter – Cycloheximide Counterscreen for Small Molecule Inhibitors of Shiga Toxin | cell reporter, cycloheximide protein synthesis inhibition counterscreen | max response, % | 12% of 300,000 active; in the data active = max response mostly above about 13%, no sharp cut-off; inactive = mostly below about 14%; note: read at 38.3 µM for the half of the compounds with a filed dose; 0% is about no effect
# * marks the source's active call; other numbers are inactive results; ? = inconclusive; . = no result given. The full list was thinned out, with hits kept by preference. Unless noted, calls come from the whole dose curve; as a rule, active = well fitted curve in the direction sought with a large enough effect; inconclusive = small, poorly fitted or top-dose-only effect, or another doubt; inactive = no such curve, though single readings can be large; an effect the other way counts as inactive or inconclusive.
SMILES,AmpC inh no detg,AmpC inh detg,SARS PLP yeast,AMA1-RON2 inh,Shiga toxin inh,CHX counter
CC(=O)Nc1ccccc1OCc1nnc(-c2ccc(Cl)cc2)o1,-9%,-4%,-3%,0%,33,28*
O=C(NCc1cccc(Cl)c1)c1ccc(S(=O)(=O)Nc2cccc(C(F)(F)F)c2)cc1,-5%,-16%,7%,15%,-15,-2
CCCc1nc2c([nH]1)c(=O)n(C)c(=O)n2C,-25%,?,1%,-10%,1,-3
O=c1[nH]n(-c2ccccc2Cl)c(=O)c2ccccc12,-9%,3%,0%,-8%,22,-1
CC(=O)NC(C)(c1ccccc1)c1nc(-c2ccncc2)cs1 (stereo not given),.,.,.,-8%,.,.
CCOC(=O)c1c(NC(=O)OC)sc(C(=O)N(C)C)c1C,-6%,-3%,10%,6%,-22,6
O=C(Oc1ccc(-c2cnc3ccccc3n2)cc1)c1ccc(Br)o1,-7%,?,9%,0%,45,24
COc1c(C)cc(Br)cc1C(=O)NCc1cccnc1,-15%,0%,2%,-2%,-3,-1
Cc1ccc(NC(=O)c2cc(S(=O)(=O)N3CCCCC3)c[nH]2)cc1C,7.1µM*,?,7%,0%,-6,-2
O=C1Nc2ccccc2C(O)(C(=O)NCc2ccc3c(c2)OCO3)N1c1ccc(Cl)c(Cl)c1 (stereo not given),-10%,?,13%,12%,-6,1
CNC(=O)N(O)C1N(c2ccccc2)C(=S)SC1(C)C (stereo not given),-10%,-10%,18%,-8%,-9,7
COc1ccc(Br)cc1/C=N/Nc1cccc(C(=O)O)c1,-26%,-2%,-6%,0%,51,49*
COc1ccc(C(=O)/C(=C/c2cccs2)c2nc3ccccc3o2)cc1,-3%,-3%,21%,-8%,93*,43*
COc1cccc(C(c2c(N)n(C)c(=O)n(C)c2=O)C(C)[N+](=O)[O-])c1 (stereo not given),-14%,3%,-4%,-5%,22,-3
CC(C)COC(=O)N(C)C[C@@H]1OCc2cn(nn2)CCCC(=O)N([C@@H](C)CO)C[C@H]1C,.,.,.,15%,.,.
CC(=O)OCCNC(=O)c1cc2ccccc2oc1=O,-11%,-6%,6%,6%,-9,6
O=C(O)c1cccc(N/N=C/c2cccnc2)c1,-13%,10%,5%,7%,63*,40*
O=C(NNc1c2ccccc2nc2ccccc12)c1ccc(O)cc1O,-40%,-6%,-1%,?,17,14
O=C(NCCO)c1ccc2c3n(nc2c1)-c1ccccc1CO3,-22%,-4%,-3%,21%,44*,39*
CCC(C)C(NC(=O)c1ccccc1NC(=O)c1ccc(OC)cc1)C(=O)NCc1ccco1 (stereo not given),37%,5%,2%,-1%,15,8
CN(C)c1ccc(/C=C2\SC(=S)N(Nc3ncc(C(F)(F)F)cc3Cl)C2=O)cc1,-32%,0%,2%,2%,-4,-4
O=C(CCSc1ccccc1)Nc1nc2c(s1)CCCC2,-21%,-5%,-6%,-10%,162*,31*
COc1ccc(-c2c(C)c3ccc(O)cc3oc2=O)cc1,-48%,-1%,-3%,-5%,50*,53*
O=C(/C(=N\Nc1ccccc1)Sc1nnnn1-c1ccccc1)c1ccccc1,1.1µM*,?,14%,-15%,5,8
CCOC(=O)c1cnc2ccccc2c1Nc1ccc2c(c1)OCCO2,40%,-2%,14%,?,154*,110*
CCN(CCn1cccn1)Cc1nc(-c2ccc(OC)cc2)no1,8%,4%,0%,0%,14,4
CCC(Oc1cc(Cl)ccc1Cl)C(=O)N1CCC2(CC1)OCCO2 (stereo not given),12%,-3%,-1%,15%,64*,31*
